Test results taken from PubChem BioAssay (EPA / NIEHS).
More than one record can exist for a structure, and the calls need not agree. Active and inactive are the calls of the source. The calls were made as follows: active = hit-call score of the fitted dose curve at least 0.9, where 1 is the maximum; inactive = score below 0.9.

The molecules below were run on Transforming growth factor beta 1 (TGFb1), TGFB1 (gene 7040) (assay: BSK_BE3C_TGFb1: BioMAP Diversity Plus: BE3C Assay for Transforming growth factor beta 1 (TGFb1) Biomarker Activity (AID 2283036;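 also: TGF-b1 protein level measured by ELISA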)). Conditions: primary human bronchial epithelial cells; actives raise or lower the signal.
In short: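 Bronchial epithelial primary cells are treated with test chemical, then TGF-b1 is quantified by ELISA after 24 hours. Values derive from bidirectional fitting against DMSO, with cytotoxicity checked by SRB staining in parallel cultures.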

outcome, inactive:
CCCCCCC(O)CCCCCCCCCCC(=O)OC (configuration not stated), CCC(C)=NO, Cc1cc(-n2nc3ccc(Cl)cc3n2)c(O)c(C(C)(C)C)c1, Oc1cccc2ccccc12, CN(C)c1ccc(C(c2ccccc2)c2ccc(N(C)C)cc2)cc1

What follows are molecules tested on Plasminogen activator inhibitor-1 (PAI1), SERPINE1 (gene 5054) (assay: BSK_BE3C_PAI1: BioMAP Diversity Plus: BE3C Assay for Plasminogen activator inhibitor-1 (PAI1) Biomarker Activity (AID 2283037)). Conditions: primary human bronchial epithelial cells; actives raise or lower the signal.
In short: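 Values derive from bidirectional fitting against DMSO baseline of PAI-1 levels, measured by ELISA in human bronchial epithelial cells 24 h after compound addition.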

outcome, inactive:
CCCCCCC(O)CCCCCCCCCCC(=O)OC (configuration not stated), CCC(C)=NO, Cc1cc(-n2nc3ccc(Cl)cc3n2)c(O)c(C(C)(C)C)c1, Oc1cccc2ccccc12, CC[N+](CC)(CC(=O)Nc1c(C)cccc1C)Cc1ccccc1 (tested in a mixture with another compound)

AC50, active:
CN(C)c1ccc(C(c2ccccc2)c2ccc(N(C)C)cc2)cc1 10.9 µM

These molecules were tested on urokinase plasminogen activator (uPA), PLAU (gene 5328) (assay: BSK_BE3C_uPA: BioMAP Diversity Plus: BE3C Assay for urokinase plasminogen activator (uPA) Biomarker Activity (AID 2283038;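 also: uPA protein level quantified by ELISA in cell cultures; uPA read one day after compound addition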)). Conditions: primary human bronchial epithelial cells; actives raise or lower the signal.
In short: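 ELISA for uPA on human primary bronchial epithelial cultures 24 h post-treatment, gain or loss against DMSO. Parallel SRB staining (0.1% after 10% TCA fixation, 560 nm) assessed overt cytotoxicity.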

outcome, inactive:
CCCCCCC(O)CCCCCCCCCCC(=O)OC (configuration not stated), CCC(C)=NO, Cc1cc(-n2nc3ccc(Cl)cc3n2)c(O)c(C(C)(C)C)c1, Oc1cccc2ccccc12, CN(C)c1ccc(C(c2ccccc2)c2ccc(N(C)C)cc2)cc1, CC[N+](CC)(CC(=O)Nc1c(C)cccc1C)Cc1ccccc1 (tested in a mixture with another compound)

The molecules below were run on Urokinase-type plasminogen activator receptor (uPAR), PLAUR (gene 5329) (assay: BSK_BE3C_uPAR: BioMAP Diversity Plus: BE3C Assay for Urokinase-type plasminogen activator receptor (uPAR) Biomarker Activity (AID 2283039;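 also: uPAR protein level measured by ELISA on the cells; cells exposed to compound for one day before measurement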)). Conditions: primary human bronchial epithelial cells; actives raise or lower the signal.
In short: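 Steps: dose human primary bronchial epithelial cells, incubate 24 h, measure uPAR by ELISA, then fit gain- or loss-of-signal response bidirectionally relative to DMSO.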

outcome, inactive:
CCCCCCC(O)CCCCCCCCCCC(=O)OC (configuration not stated), CCC(C)=NO, Cc1cc(-n2nc3ccc(Cl)cc3n2)c(O)c(C(C)(C)C)c1, Oc1cccc2ccccc12, CN(C)c1ccc(C(c2ccccc2)c2ccc(N(C)C)cc2)cc1, CC[N+](CC)(CC(=O)Nc1c(C)cccc1C)Cc1ccccc1 (tested in a mixture with another compound)

What follows are molecules tested on Interleukin-6 (IL6), IL6 (gene 3569) (assay: BSK_CASM3C_IL6: BioMAP Diversity Plus: CASM3C Assay for Interleukin-6 (IL6) Biomarker Activity for (AID 2283040)). Conditions: primary human coronary artery smooth muscle cells; actives raise or lower the signal.

outcome, inactive:
CCCCCCC(O)CCCCCCCCCCC(=O)OC (configuration not stated), CCC(C)=NO, Cc1cc(-n2nc3ccc(Cl)cc3n2)c(O)c(C(C)(C)C)c1, Oc1cccc2ccccc12, CC[N+](CC)(CC(=O)Nc1c(C)cccc1C)Cc1ccccc1 (tested in a mixture with another compound)

AC50, active:
CN(C)c1ccc(C(c2ccccc2)c2ccc(N(C)C)cc2)cc1 9.64 µM

These molecules were tested on Tissue plasminogen activator (tPA), PLAT (gene 5327) (assay: BSK_BE3C_tPA: BioMAP Diversity Plus: BE3C Assay for Tissue plasminogen activator (tPA) Biomarker Activity (AID 2283041;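 as to outcome: tPA level quantified by ELISA one day after compound addition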)). Conditions: primary human bronchial epithelial cells; actives raise or lower the signal.
In short: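 Gain- or loss-of-signal in tPA, measured by ELISA, derived by bidirectional fitting against DMSO. Cells: human primary bronchial epithelial; read at 24 h after chemical dosing.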

outcome, inactive:
CCCCCCC(O)CCCCCCCCCCC(=O)OC (configuration not stated), CCC(C)=NO, Cc1cc(-n2nc3ccc(Cl)cc3n2)c(O)c(C(C)(C)C)c1, Oc1cccc2ccccc12, CC[N+](CC)(CC(=O)Nc1c(C)cccc1C)Cc1ccccc1 (tested in a mixture with another compound)

AC50, active:
CN(C)c1ccc(C(c2ccccc2)c2ccc(N(C)C)cc2)cc1 6.47 µM

What follows are molecules tested on Interleukin-8 (IL8), CXCL8 (gene 3576) (assay: BSK_CASM3C_IL8: BioMAP Diversity Plus: CASM3C Assay for Interleukin-8 (IL8) Biomarker Activity (AID 2283042;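 also: IL-8 protein level quantified by ELISA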)). Conditions: primary human coronary artery smooth muscle cells; actives raise or lower the signal.

outcome, inactive:
CCCCCCC(O)CCCCCCCCCCC(=O)OC (configuration not stated), CCC(C)=NO, Cc1cc(-n2nc3ccc(Cl)cc3n2)c(O)c(C(C)(C)C)c1, Oc1cccc2ccccc12, CN(C)c1ccc(C(c2ccccc2)c2ccc(N(C)C)cc2)cc1, CC[N+](CC)(CC(=O)Nc1c(C)cccc1C)Cc1ccccc1 (tested in a mixture with another compound)

The molecules below were run on Human Leukocyte Antigen - DR isotype (HLADR), HLA-DRA (gene 3122) (assay: BSK_CASM3C_HLADR: BioMAP Diversity Plus: CASM3C Assay for Human Leukocyte Antigen - DR isotype (HLADR) Biomarker Activity (AID 2283043;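 also: cell-surface HLA-DR protein level quantified by ELISA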)). Conditions: primary human coronary artery smooth muscle cells; actives raise or lower the signal.

outcome, inactive:
CCCCCCC(O)CCCCCCCCCCC(=O)OC (configuration not stated), CCC(C)=NO, Cc1cc(-n2nc3ccc(Cl)cc3n2)c(O)c(C(C)(C)C)c1, Oc1cccc2ccccc12, CN(C)c1ccc(C(c2ccccc2)c2ccc(N(C)C)cc2)cc1, CC[N+](CC)(CC(=O)Nc1c(C)cccc1C)Cc1ccccc1 (tested in a mixture with another compound)

What follows are molecules tested on Macrophage colony-stimulating factor (MCSF), CSF1 (gene 1435) (assay: BSK_CASM3C_MCSF: BioMAP Diversity Plus: CASM3C Assay for Macrophage colony-stimulating factor (MCSF) Biomarker Activity (AID 2283044;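 also: M-CSF protein amount quantified by ELISA after 24 h exposure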)). Conditions: primary human coronary artery smooth muscle cells; actives raise or lower the signal.

outcome, inactive:
CCCCCCC(O)CCCCCCCCCCC(=O)OC (configuration not stated), CCC(C)=NO, Cc1cc(-n2nc3ccc(Cl)cc3n2)c(O)c(C(C)(C)C)c1, Oc1cccc2ccccc12, CN(C)c1ccc(C(c2ccccc2)c2ccc(N(C)C)cc2)cc1, CC[N+](CC)(CC(=O)Nc1c(C)cccc1C)Cc1ccccc1 (tested in a mixture with another compound)

AC50, active:
CC[N+](CC)(CC(=O)Nc1c(C)cccc1C)Cc1ccccc1 (tested in a mixture with another compound) 5.41 µM

The molecules below were run on Low-density lipoprotein receptor (LDLR), LDLR (gene 3949) (assay: BSK_CASM3C_LDLR: BioMAP Diversity Plus: CASM3C Assay for Low-density lipoprotein receptor (LDLR) Biomarker Activity (AID 2283045;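 also: LDLR protein level on the cell surface quantified by ELISA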)). Conditions: primary human coronary artery smooth muscle cells; actives raise or lower the signal.

outcome, inactive:
CCCCCCC(O)CCCCCCCCCCC(=O)OC (configuration not stated), CCC(C)=NO, Cc1cc(-n2nc3ccc(Cl)cc3n2)c(O)c(C(C)(C)C)c1, Oc1cccc2ccccc12, CN(C)c1ccc(C(c2ccccc2)c2ccc(N(C)C)cc2)cc1, CC[N+](CC)(CC(=O)Nc1c(C)cccc1C)Cc1ccccc1 (tested in a mixture with another compound)

AC50, active:
CC[N+](CC)(CC(=O)Nc1c(C)cccc1C)Cc1ccccc1 (tested in a mixture with another compound) 0.591 µM

Each molecule was assayed on Monocyte Chemoattractant Protein-1 (MCP1), CCL2 (gene 6347) (assay: BSK_CASM3C_MCP1: BioMAP Diversity Plus: CASM3C Assay for Monocyte Chemoattractant Protein-1 (MCP1) Biomarker Activity (AID 2283046;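 also: MCP-1 level quantified by ELISA 24 h after dosing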)). Conditions: primary human coronary artery smooth muscle cells; actives raise or lower the signal.

outcome, inactive:
CCCCCCC(O)CCCCCCCCCCC(=O)OC (configuration not stated), CCC(C)=NO, Cc1cc(-n2nc3ccc(Cl)cc3n2)c(O)c(C(C)(C)C)c1, Oc1cccc2ccccc12, CN(C)c1ccc(C(c2ccccc2)c2ccc(N(C)C)cc2)cc1, CC[N+](CC)(CC(=O)Nc1c(C)cccc1C)Cc1ccccc1 (tested in a mixture with another compound)
